Results reported in ChEMBL document CHEMBL3988442, “University of Dundee, Small-Polar-MMV Screening Library” (2021).
For some assays here: Results with a measured potency or affinity are listed apart.

Assays:
Set-up in all cases: scale not given: direction of the effect not stated beside the values
[1] = target: Protein translocase subunit SecA (Escherichia coli (strain K12)) (UniProt P10408); assay: Assay to Identify E. coli SecA ATPase Inhibitors; format: functional; details: 30 µM
[2] = target: T1, Ubiquitin-activating enzyme e1, putative (Leishmania donovani (strain BPK282A1)) (UniProt E9BSI1); assay: Leishmania donovani Ubiquitin Activating Enzyme (LdE1); format: functional; details: 30 µM
T1 sequence (whole entry): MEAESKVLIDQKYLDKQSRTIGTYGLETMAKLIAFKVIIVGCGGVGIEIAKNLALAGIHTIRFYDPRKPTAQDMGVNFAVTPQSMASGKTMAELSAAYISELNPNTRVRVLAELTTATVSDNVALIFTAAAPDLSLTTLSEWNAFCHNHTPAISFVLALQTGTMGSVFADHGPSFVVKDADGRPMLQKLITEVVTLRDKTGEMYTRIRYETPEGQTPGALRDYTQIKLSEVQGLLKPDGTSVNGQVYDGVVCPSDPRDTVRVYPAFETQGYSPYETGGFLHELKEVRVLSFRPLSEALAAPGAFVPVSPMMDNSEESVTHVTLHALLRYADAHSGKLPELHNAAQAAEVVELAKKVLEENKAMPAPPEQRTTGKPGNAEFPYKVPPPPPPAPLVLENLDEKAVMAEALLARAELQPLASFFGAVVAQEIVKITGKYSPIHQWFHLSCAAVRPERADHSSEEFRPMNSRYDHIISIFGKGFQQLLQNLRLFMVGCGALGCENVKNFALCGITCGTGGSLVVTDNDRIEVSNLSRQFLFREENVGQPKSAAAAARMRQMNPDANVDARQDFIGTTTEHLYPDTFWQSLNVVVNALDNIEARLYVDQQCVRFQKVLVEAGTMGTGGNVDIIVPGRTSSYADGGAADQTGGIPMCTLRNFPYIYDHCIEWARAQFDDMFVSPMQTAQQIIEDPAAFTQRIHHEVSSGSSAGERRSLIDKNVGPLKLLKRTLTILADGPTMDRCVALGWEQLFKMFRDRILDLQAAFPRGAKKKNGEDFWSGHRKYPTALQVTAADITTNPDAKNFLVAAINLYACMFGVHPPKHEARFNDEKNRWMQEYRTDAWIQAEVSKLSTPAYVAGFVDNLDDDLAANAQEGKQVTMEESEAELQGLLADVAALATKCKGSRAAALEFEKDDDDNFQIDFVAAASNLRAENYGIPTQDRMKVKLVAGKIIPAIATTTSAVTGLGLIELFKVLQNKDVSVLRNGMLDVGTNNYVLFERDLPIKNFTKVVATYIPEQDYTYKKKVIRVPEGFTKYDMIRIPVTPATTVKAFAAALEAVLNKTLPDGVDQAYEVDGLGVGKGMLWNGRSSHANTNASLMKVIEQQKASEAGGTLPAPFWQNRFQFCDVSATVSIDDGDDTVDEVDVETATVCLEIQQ

[3] = target: AMP-activated protein kinase, AMPK (Homo sapiens) (UniProt P54646+O43741+P54619+Q9UGJ0+Q9Y478+Q13131+Q9UGI9); assay: AMP-dependent Kinase enzyme assay. An in vitro enzyme assay that detects ADP turnover that is directly proportional to AMPK activity. This uses naive AMPK that is activated during the assay with MK-8722; format: functional; details: 30 µM
[4] = target: Sialic acid-binding Ig-like lectin 9 (Homo sapiens) (UniProt Q9Y336); assay: Hs-Siglec9 ALPHAscreen SOP 20170721; details: 10 µM
Sequence of Sialic acid-binding Ig-like lectin 9 (Homo sapiens) (Q9Y336 whole entry): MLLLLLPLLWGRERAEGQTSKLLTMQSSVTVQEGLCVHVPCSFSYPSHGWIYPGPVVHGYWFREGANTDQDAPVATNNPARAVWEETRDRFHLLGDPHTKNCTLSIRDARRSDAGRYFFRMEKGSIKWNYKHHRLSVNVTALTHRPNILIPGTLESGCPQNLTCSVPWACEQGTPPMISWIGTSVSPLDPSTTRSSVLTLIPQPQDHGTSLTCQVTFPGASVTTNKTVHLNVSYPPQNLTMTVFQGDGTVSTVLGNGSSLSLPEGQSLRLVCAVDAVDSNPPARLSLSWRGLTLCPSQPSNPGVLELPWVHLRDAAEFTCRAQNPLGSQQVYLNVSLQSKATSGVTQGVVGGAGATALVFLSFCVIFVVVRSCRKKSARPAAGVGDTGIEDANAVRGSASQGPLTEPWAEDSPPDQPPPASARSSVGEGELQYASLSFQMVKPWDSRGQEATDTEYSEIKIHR

Trypanosoma cruzi = assay: Trypanosoma cruzi phosphomannomutase and mannose-1-phosphate guanylyltransferase assay; format: functional; details: 10 µM
[5] = target: T2, Arginase-2, mitochondrial (Homo sapiens) (UniProt P78540); assay: in vitro enzyme assay to detect the production of urea directly proportional to the activity of Arginase II; format: functional; details: 33.3 µM; note: in the data most compounds retested in dose-response had high values
T2 sequence (whole entry): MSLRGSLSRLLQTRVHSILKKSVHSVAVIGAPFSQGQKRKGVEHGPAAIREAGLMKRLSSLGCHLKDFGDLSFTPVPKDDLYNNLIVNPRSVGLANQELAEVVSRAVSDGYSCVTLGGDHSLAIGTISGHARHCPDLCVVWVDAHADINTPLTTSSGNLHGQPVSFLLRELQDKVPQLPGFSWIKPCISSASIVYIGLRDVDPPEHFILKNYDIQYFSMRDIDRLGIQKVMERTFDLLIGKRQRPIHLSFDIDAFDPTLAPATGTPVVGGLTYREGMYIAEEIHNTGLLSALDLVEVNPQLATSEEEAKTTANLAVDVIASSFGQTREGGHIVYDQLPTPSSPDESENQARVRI

[6] = target: T3, Proteasome subunit beta (Trypanosoma cruzi) (UniProt O96673); assay: Trypanosoma cruzi proteasome chymotrypsin-like activity (TcProtChymo) assay.; note: in the data most compounds retested in dose-response had high values; format: functional; details: 9.37 µM
T3 sequence (whole entry): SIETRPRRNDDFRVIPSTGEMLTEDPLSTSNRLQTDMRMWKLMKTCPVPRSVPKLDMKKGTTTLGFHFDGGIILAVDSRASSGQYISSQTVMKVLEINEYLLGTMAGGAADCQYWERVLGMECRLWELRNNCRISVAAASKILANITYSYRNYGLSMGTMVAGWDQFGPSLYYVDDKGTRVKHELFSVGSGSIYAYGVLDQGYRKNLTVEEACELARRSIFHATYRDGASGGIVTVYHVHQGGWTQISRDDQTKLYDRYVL

Homo sapiens = organism: Homo sapiens; assay: To identify inhibition of the IFN signalling (Jak-Stat) pathway via expression of an eGFP reporter gene under the control of an IFN-stimulated response element (ISRE) containing MxA promoter.; format: functional; details: 30 µM
[7] = target: T4, Tyrosyl-tRNA synthetase, putative (Trypanosoma cruzi (strain CL Brener)) (UniProt Q4DSP6); assay: Trypanosoma cruzi tyrosyl tRNA synthetase (TcYRS) _High Tyrosine SOP; format: functional; details: 30 µM; note: in the data most compounds retested in dose-response had high values
T4 sequence (whole entry): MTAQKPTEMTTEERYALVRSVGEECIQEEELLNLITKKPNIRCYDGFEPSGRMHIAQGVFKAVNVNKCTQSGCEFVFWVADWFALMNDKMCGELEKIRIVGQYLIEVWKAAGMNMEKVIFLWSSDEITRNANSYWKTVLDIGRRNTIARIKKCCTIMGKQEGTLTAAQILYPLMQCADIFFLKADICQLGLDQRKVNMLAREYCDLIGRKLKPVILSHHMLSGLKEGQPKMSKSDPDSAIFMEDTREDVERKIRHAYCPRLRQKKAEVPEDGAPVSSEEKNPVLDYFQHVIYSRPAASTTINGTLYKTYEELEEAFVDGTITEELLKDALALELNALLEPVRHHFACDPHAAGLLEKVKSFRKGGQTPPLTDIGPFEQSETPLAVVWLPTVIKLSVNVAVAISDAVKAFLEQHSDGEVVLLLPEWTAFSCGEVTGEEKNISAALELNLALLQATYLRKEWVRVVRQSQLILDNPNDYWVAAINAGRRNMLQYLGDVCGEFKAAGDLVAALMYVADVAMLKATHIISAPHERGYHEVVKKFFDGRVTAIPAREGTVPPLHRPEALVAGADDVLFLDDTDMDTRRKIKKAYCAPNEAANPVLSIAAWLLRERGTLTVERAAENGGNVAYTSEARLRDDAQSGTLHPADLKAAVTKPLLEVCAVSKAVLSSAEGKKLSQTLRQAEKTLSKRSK

[8] = target: T4, Tyrosyl-tRNA synthetase, putative (Trypanosoma cruzi (strain CL Brener)); assay: Trypanosoma cruzi tyrosyl tRNA synthetase (TcYRS) SOP; format: functional; details: 30 µM
[9] = target: Chromo domain-containing protein 1 (Saccharomyces cerevisiae (strain ATCC 204508 / S288c) (Baker's yeast)) (UniProt P32657); assay: ScCHD-1 Enzyme Inhibition Assay; format: functional; details: 30 µM; note: in the data most compounds retested in dose-response had high values
Sequence of Chromo domain-containing protein 1 (Saccharomyces cerevisiae (strain ATCC 204508 / S288c) (Baker's yeast)) (P32657 whole entry, the tested form may be a part): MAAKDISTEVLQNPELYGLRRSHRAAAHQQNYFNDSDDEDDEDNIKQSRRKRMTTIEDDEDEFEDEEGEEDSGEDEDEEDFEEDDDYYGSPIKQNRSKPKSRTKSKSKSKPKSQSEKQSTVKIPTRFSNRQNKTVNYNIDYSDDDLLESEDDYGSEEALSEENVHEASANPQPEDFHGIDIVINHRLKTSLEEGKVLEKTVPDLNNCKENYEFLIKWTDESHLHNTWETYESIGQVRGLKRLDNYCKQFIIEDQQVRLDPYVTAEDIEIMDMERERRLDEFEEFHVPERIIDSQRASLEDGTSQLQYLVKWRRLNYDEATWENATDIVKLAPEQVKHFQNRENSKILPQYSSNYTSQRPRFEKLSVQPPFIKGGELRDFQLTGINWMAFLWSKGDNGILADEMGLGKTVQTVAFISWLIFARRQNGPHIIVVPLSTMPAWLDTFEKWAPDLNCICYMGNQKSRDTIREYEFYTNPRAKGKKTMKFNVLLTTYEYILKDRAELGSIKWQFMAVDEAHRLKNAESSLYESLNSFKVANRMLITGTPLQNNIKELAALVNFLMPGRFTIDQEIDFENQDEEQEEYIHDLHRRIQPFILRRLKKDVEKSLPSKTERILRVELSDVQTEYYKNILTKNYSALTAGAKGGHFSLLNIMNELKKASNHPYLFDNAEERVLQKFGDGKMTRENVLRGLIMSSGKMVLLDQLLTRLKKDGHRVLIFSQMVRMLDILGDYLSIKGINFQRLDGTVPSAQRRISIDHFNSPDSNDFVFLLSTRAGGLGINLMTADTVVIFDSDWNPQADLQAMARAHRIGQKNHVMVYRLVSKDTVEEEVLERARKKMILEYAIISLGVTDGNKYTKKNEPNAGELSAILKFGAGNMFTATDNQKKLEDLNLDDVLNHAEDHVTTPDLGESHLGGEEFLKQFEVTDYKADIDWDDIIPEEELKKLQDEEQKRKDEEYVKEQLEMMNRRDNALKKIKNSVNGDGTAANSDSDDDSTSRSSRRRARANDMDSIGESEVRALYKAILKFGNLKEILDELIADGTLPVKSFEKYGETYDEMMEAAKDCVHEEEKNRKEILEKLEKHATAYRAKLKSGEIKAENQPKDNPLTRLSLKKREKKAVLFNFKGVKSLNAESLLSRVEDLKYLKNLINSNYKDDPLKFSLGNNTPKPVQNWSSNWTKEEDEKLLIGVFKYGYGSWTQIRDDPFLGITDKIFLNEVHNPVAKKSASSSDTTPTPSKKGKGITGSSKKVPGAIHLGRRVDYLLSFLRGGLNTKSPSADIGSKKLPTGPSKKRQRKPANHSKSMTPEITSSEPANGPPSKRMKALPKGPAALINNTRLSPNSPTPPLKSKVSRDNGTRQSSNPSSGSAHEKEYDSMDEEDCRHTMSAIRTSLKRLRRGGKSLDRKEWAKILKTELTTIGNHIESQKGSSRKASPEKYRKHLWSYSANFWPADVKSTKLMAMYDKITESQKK

Sequence of Protein translocase subunit SecA (Escherichia coli (strain K12)) (P10408 whole entry): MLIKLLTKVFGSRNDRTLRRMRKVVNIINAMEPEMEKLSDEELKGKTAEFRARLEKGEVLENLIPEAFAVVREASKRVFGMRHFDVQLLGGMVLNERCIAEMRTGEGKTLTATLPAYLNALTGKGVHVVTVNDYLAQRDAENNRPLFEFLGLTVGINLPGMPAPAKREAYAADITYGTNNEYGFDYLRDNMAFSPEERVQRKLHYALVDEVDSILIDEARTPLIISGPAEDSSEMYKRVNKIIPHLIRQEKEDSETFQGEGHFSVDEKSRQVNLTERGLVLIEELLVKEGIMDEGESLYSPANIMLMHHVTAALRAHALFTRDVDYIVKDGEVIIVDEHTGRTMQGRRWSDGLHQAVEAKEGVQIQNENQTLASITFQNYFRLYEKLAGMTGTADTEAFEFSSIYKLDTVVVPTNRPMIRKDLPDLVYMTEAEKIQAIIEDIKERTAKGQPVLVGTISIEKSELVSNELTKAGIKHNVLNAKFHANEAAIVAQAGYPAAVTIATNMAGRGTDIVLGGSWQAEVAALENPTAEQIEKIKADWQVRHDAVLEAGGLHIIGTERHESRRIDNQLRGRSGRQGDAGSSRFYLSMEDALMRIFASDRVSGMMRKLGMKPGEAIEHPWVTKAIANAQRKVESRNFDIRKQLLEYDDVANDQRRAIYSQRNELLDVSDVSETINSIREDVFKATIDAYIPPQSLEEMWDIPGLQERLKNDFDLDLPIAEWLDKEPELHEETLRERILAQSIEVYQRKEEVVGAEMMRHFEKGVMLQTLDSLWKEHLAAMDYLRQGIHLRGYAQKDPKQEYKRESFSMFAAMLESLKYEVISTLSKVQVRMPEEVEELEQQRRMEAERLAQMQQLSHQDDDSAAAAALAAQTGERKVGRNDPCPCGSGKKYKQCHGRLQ

Compound | Percent Effect [1] [%] | Percent Effect [2] [%] | Percent Effect [3] [%] | Percent Effect [4] [%] | Percent Effect (Trypanosoma cruzi) [%] | Percent Effect [5] [%] | Percent Effect [6] [%] | Percent Effect (Homo sapiens) [%] | Percent Effect [7] [%] | Percent Effect [8] [%] | Percent Effect [9] [%]
CCN(CC1CCOC1)C(=O)c1ccccc1N1CCOCC1 (configuration not stated) | -3.71 | 23.7 | -4.13 | -10.1 | -3.08 | 1.8 | 4.82 | 12.3 | 5.42 | 11.1 | -5.45
CC(=O)Nc1nc(C2CCN(C(C)=O)CC2)cs1 | 0.424 | 8 | 6.04 | -0.593 | -4.33 | 0.699 | 11.2 | 4.06 | 6.38 | 6.41 | -3.5
Cc1csc(CNC(=O)N(C)Cc2cnn(C)c2)n1 | -2.05 | 21.6 | -6.61 | 2.62 | 4.18 | -4.25 | 16.5 | 12.9 | 5.94 | 23.2 | -4.86
COc1cc(C)sc1C(=O)N1CCC(Nc2cccnc2)CC1 | -6.41 | -121 | 0.841 | 37.6 | 3.17 | 3.19 | 3 | 5.06 | 8.33 | 11.1 | 0.713
Cc1ccc(CN2CC(C(=O)N3CCCC3)C3(CCOCC3)C2)s1 (configuration not stated) | 0.462 | 0 | 0.717 | 0.63 | -5.41 | -54.3 | 2.05 | 5.33 | 2.08 | 0 | -4.71
O=C(CCc1nc2cccnc2[nH]1)NCc1ccc2c(c1)OCO2 | -3.15 | 12 | 2.23 | 0.158 | 0 | -10.4 | 14.1 | -11.6 | 9.52 | 17.9 | -10
O=C(NCc1ccccn1)Nc1cc(C(F)(F)F)c[nH]c1=O | -6.27 | 5.41 | -7.01 | 23.6 | 4.74 | 4.25 | 4.67 | 2.58 | 3.96 | 18.3 | -8.44
CN(C)[C@@H]1CCN(c2ncccn2)[C@H]1Cc1ccccc1 | -5.52 | 5.2 | 0.378 | 3.63 | 2.06 | -1.38 | 8.65 | -3.26 | 2.15 | 6.17 | 1.34
Cc1cc(C)n(CCC(=O)N2CCC(c3nc(C(C)C)no3)CC2)n1 | -2.78 | 20.8 | 4.41 | 11.6 | 5.8 | -40 | 16.5 | -3.55 | 6.45 | 18.5 | -7.45
Cc1ccc(S(=O)(=O)N2CSCC2C(=O)N(C)C2CC2)cc1Cl (configuration not stated) | -5.45 | 5.41 | -2.19 | 10.8 | 6.16 | 1.74 | 7.47 | 5.7 | 0 | 3.7 | -5.33
Cc1csc([C@@H]2C[C@@H]3CCN(C(=O)c4ccnnc4)C[C@H]3O2)n1 | 0.296 | 2.6 | 5.97 | 6.2 | -0.296 | -0.645 | -0.174 | 12.4 | 6.35 | 8.97 | -1.14
Cc1nc(C2CCCN(C(=O)Cn3ccccc3=O)C2)no1 (configuration not stated) | -0.276 | 0 | 3.05 | 1.79 | -0.564 | 4.6 | -4.84 | 8.71 | 2.45 | 4.88 | 3.7
C1CC(c2noc(C3CC3)n2)CN(Cc2noc(C3CC3)n2)C1 (configuration not stated) | -3.36 | 0 | -13.1 | 11.5 | -3.11 | -1.6 | 1.62 | -3.78 | 0.493 | 1.24 | 1.88
O=C(N1CCCC1)N1CCN(CC2CC2)c2ncccc2C1 | -3.07 | 5.33 | 8.78 | -0.324 | -6.69 | 7.69 | 21.8 | 10.6 | 4.25 | 1.28 | -4.2
Cc1nc(CN(C)C2CCN(Cc3sc(C)nc3C)C2)no1 (configuration not stated) | -3.5 | 7.89 | -14.6 | 4.01 | 7.38 | 0 | 20.6 | 2.16 | 4.43 | 11.1 | -3.08
CNC(=O)c1ccc(CN2CCC(N(C)Cc3noc(C)n3)C2)cc1 (configuration not stated) | -2.92 | 18.2 | -3.53 | -3.54 | -2.25 | 4.42 | 15.9 | 22.1 | -1.91 | 14.1 | -19.2
Cc1cc(C)n(C2CN(CC(O)COc3ccc(F)cc3)C2)n1 (configuration not stated) | -3.4 | -20.8 | 2.93 | 9.67 | -1.12 | 1.42 | -0.169 | -11.2 | 4.85 | -4.88 | -2.37
COCC(=O)N(C)Cc1cccc(Cl)c1 | -4 | 10.5 | -1.75 | -3.18 | 4.19 | 0 | 2.78 | 4.21 | 1.06 | 13 | -4.61
COc1cccc(CNc2nc(O)cc(C3CC(=O)N(C)C3)n2)c1 (configuration not stated) | 1.85 | 12.2 | 4.37 | 1.72 | -4.35 | 2.09 | 16.7 | 14.9 | 5.38 | -1.3 | -11.6
Cn1ncc2c1CCCC2NCc1ccc(Cl)s1 (configuration not stated) | -4.36 | 13 | -34.6 | -13.6 | -1.08 | 2.74 | 12.2 | 9.39 | 6.67 | 11.8 | -19.4
O=C(NCCNc1ccc(C(F)(F)F)cn1)c1cncc(Br)c1 | 1.84 | 15.6 | 50.8 | -7 | -4.8 | 3.58 | 12.5 | 27.5 | 13.3 | 30.6 | -20.7
CCOC(=O)C1CCN(C(=O)Cn2ccc3cc(Br)ccc32)CC1 | -3.71 | 14.7 | -7.58 | -2.58 | 6.29 | -0.88 | 9.43 | 4.34 | 1.06 | 10.3 | -13.5
